From PubChem BioAssay (NCATS) come the findings set out here.

The structures appear in SMILES notation. Records with an inconclusive call do not appear. Active and inactive are the calls of the source. Unless noted, calls follow the shape of the dose curve; as a rule, active = well fitted curve in either direction with a large enough effect (not every such curve was filed as active); inconclusive = small, poorly fitted or top-dose-only effect, or another doubt; inactive = flat fitted curve, though single readings scatter. Where only a bound is given, the exact number is not on record here.

In assay [1] the target is Lysosomal acid glucosylceramidase (Homo sapiens) (UniProt P04062). Nature of the assay: Glucocerebrosidase-p2 (AID 348; in the data active = potency below about 10 µM; also: potency is read from the fitted curve at half-maximal effect). To be noted: purified GBA, blue fluorogenic substrate, 40 min. The essentials: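 Compounds titrated from 0.6 nM upwards against 0.2 nM enzyme in pH 5.9 citric acid/KH2PO4, taurocholate, tween-20; blue fluorogenic substrate 80 uM, 40 min room temperature, stopped and read Ex 365/Em 440 for AC50.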
Lysosomal acid glucosylceramidase (Homo sapiens), sequence (P04062 whole entry, looked up): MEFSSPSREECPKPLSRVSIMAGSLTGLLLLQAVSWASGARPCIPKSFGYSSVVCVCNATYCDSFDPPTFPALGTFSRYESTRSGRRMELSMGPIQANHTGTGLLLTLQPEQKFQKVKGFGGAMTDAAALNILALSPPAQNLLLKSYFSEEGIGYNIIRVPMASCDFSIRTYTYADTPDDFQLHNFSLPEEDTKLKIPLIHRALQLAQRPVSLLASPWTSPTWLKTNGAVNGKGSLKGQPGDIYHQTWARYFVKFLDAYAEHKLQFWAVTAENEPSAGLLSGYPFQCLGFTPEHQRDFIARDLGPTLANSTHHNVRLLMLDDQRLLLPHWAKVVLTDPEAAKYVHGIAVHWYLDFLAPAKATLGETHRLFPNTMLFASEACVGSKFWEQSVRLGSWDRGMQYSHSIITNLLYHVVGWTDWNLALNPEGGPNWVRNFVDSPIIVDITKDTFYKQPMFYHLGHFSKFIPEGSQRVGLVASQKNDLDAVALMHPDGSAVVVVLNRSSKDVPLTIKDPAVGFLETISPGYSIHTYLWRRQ

Assay [2] in a line: AP1 Signaling Pathway (AID 357). Also: % is scaled to controls: 0 for no effect and ±100 for the full control effect. The settings on record: ME-180 AP-1-bla reporter, EGF-induced, beta-lactamase ratio, 5 h; at 7.69 µM (top of the series) unless noted. The essentials: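 AP-1-bla ME-180 cells with beta-lactamase reporter under AP-1 response element, stimulated with EC50 EGF; compounds titrated, 5 hours at 37 degrees Celsius. CCF4 read at 460/530 nm ratio; positive and negative modulators judged by AC50.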

Assay [3] is described as follows: NFAT Signaling Pathway (AID 444).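 Also: carbachol stimulus at about its EC50 of 1 µM final; % is scaled to controls: 0 for no effect and ±100 for the full control effect.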 The settings on record: Jurkat NFAT-bla M1, carbachol, beta-lactamase ratio, 5 h; at 7.69 µM (top of the series) unless noted. The essentials: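 Read-out: CCF4 FRET ratio (460 nm/530 nm) after 1 h RT dye loading, used for %activity and AC50 from titration series. Cells: Jurkat NFAT-β-lactamase/M1 line, treated with compound plus 1 uM carbachol for 5 h, 37 °C.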

The nature of assay [4]: Stat Signaling Pathway (AID 446).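 Also: ME-180 cervical cancer cells given 40 pM IL-6 alongside compound; SIE-controlled beta-lactamase reporter measured as 460/530 nm FRET emission ratio; % is scaled to controls: 0 for no effect and ±100 for the full control effect.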 To be noted: ME-180 (cervical carcinoma) SIE beta-lactamase reporter, IL-6 stimulated, 5 h; at 7.69 µM (top of the series) unless noted. The essentials: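 IL-6/STAT signaling read in ME-180 cells via an SIE beta-lactamase reporter. Stimulus was 40 pM IL-6 (its AC50) for 5 hrs, so both activation and inhibition register.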
The target in assay [5] is Glucocorticoid receptor (Homo sapiens) (UniProt P04150). The assay is described as follows: GR-GFP Redistribution (AID 450;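 active = compounds whose dose series gives a full or clear partial fitted curve of increased nuclear translocation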; also: potency is read from the fitted curve at half-maximal effect). To be noted: U2OS GR-GFP nuclear translocation, laser cytometry, 2 h.
Glucocorticoid receptor (Homo sapiens), sequence (P04150 whole entry, looked up, the tested form may be a part): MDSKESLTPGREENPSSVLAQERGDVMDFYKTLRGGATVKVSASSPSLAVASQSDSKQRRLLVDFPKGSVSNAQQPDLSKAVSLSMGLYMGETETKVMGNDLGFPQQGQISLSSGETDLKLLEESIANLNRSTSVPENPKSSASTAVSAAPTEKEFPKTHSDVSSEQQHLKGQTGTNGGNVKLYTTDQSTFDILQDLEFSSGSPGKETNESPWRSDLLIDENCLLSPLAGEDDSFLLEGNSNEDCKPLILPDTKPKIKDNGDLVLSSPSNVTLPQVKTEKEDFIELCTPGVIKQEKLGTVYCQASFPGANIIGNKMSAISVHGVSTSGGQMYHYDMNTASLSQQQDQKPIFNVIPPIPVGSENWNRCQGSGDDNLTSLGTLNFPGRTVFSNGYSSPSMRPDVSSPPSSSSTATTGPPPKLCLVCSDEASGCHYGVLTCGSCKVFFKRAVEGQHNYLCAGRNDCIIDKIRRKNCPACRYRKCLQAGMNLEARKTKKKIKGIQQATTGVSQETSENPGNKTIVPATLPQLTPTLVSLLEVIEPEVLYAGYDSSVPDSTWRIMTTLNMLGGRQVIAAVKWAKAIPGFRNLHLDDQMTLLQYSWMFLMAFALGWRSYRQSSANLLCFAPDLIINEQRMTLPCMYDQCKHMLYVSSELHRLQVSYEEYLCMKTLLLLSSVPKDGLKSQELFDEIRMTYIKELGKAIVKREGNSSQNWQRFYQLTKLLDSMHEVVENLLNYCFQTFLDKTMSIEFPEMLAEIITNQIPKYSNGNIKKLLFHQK
Assay [6] has the same target. Nature of the assay: GR-EFC Redistribution (AID 451; calls by dose curve; also: potency is read from the fitted curve at half-maximal effect). The settings on record: CHO-K1 GR-EFC translocation, beta-gal luminescence, 2 h. The procedure, abridged: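 Translocation of GR-ED fusion to nuclear EA restores b-gal, read by luminescence after 1 h room-temperature detection. Engineered CHO-K1 biosensor cells, 1,000/well, exposed 2 h at 37 C to titrations up to 46 uM final.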

Assay [7] deals with Mitogen-activated protein kinase 10 (Mus musculus) (UniProt Q61831). Nature of the assay: JNK3 AlphaScreen Assay (AID 530).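 Also: kinase came from lysate of stimulated human HepG2 cells; signal reports phosphorylation of biotinylated GST-cJun 1-79 at Ser73 with 10 µM ATP; % is scaled to controls: 0 for no effect and ±100 for the full control effect.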 The settings on record: JNK3 lysate, c-Jun phosphorylation; series mostly up to 57.1 µM. The essentials:
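Room-temperature AlphaScreen kinase assay; pre-activated HepG2 lysate as JNK3 source, biotin-GST-cJun(1-79) substrate, 10 uM ATP, compound 15 min preincubation.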
(Alpha assays give light when donor and acceptor beads are brought close together.)

In assay [8] the target is 3',5'-cyclic-AMP phosphodiesterase 4B (Homo sapiens) (UniProt Q07343). Nature of the assay: qHTS Assay for Inhibitors of PDE-IV (AID 607; active = well fitted activation curve with a large enough effect in the main read-out, with a control signal flat, not every such curve was filed as active; also: % of control where 0% means no effect). To be noted: HEK293 ACTOne CNG channel cells, membrane potential fluorescence; series mostly up to 22.9 µM. The procedure, abridged:
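Live HEK293 cells with a modified cyclic nucleotide-gated (CNG) channel report intracellular cAMP via membrane-potential dye fluorescence (ex 535/em 590 nm). Endogenous PDE-IV was targeted. Compounds were tested at up to 22.9 uM final; RO 20-1724 100 uM served as control.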

Assay [9] deals with Cytochrome P450 3A4 (Homo sapiens) (UniProt P08684). The assay is described as follows: qHTS Assay for Activators of Cytochrome P450 3A4 (AID 885; active = well fitted curve in the direction sought with a large enough effect; an effect the other way counts as inactive or inconclusive; also: nearly all actives have a fitted effect of over 65% in size). To be noted: recombinant CYP3A4, Luciferin-PPXE luminescence, 60 min; series mostly up to 57.1 µM. The essentials: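 Quantitative HTS format: compounds preincubated with 20nM human CYP3A4 and Luciferin-PPXE substrate at KM, reaction started by NADPH regeneration, stopped after 60 min, luciferase luminescence read 20 min later.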
Cytochrome P450 3A4 (Homo sapiens), sequence (P08684 whole entry, looked up): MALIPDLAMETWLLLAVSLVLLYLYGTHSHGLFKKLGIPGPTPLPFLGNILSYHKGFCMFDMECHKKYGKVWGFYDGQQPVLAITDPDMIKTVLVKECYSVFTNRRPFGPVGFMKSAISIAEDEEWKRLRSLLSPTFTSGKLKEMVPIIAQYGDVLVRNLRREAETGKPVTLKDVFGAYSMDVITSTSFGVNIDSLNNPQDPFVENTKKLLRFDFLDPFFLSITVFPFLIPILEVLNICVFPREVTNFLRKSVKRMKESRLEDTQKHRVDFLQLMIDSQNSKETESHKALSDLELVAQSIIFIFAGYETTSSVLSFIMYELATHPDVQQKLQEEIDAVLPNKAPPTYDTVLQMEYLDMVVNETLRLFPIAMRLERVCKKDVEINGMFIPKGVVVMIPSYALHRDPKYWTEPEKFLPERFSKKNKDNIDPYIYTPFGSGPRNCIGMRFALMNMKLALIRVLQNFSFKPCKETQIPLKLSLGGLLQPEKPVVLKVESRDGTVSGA

Assay [10] in a line: qHTS Assay for Lipid Storage Modulators (AID 1519; calls by dose curve). To be noted: Drosophila S3 cells, BODIPY lipid droplet/cell ratio, laser cytometry, cells loaded with oleic acid; for activity change, negative = inhibition: at 57.5 µM (top of the series). The essentials:
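Cells seeded at 5,000 per well were treated with compounds over a concentration series and loaded with oleic acid (400 uM, as added). Lipid droplet fluorescence (488 nm excitation, 500-530 nm channel) was read by laser-scanning cytometry and normalized to 20 uM Triacsin C.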

Assay [11] has as its target Ubiquitin carboxyl-terminal hydrolase 1 (Homo sapiens) (UniProt O94782). The assay is described as follows: Inhibitors of USP1/UAF1: Pilot qHTS (AID 504865; active = well fitted curve in the direction sought with a large enough effect; an effect the other way counts as inactive or inconclusive;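 also: rhodamine fluorescence freed from ubiquitin-rhodamine substrate followed over time; top concentration of the series differs between compounds; % is scaled to controls: 0 for no effect and ±100 for the full control effect; nearly all actives have a fitted effect of over 35% in size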). The settings on record: purified USP1/UAF1, Ub-rhodamine cleavage fluorescence; series mostly up to 54.9 µM. The essentials:
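Kinetic fluorescence assay: 1nM USP1/UAF1, 15 min compound preincubation, then 150nM Ub-Rho; 480/540 nm.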
On the technique in general: qHTS replaces the single test concentration by a dilution series.

The target in assay [12] is Cytochrome P450 1A2 (Homo sapiens) (UniProt P05177). The assay is described as follows: p450-cyp1a2 (AID 410; calls by dose curve; also: potency is read from the fitted curve at half-maximal effect). The settings on record: recombinant CYP1A2, luciferin-ME demethylation, luminescence; series mostly up to 57 µM. The essentials: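 Inhibition was calculated relative to 57 uM furafylline (full inhibition). The reaction used human CYP1A2 at 20nM with Luciferin-ME at its Km, 100uM, driven by an NADPH-regenerating system for 60 min at room temperature.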
Cytochrome P450 1A2 (Homo sapiens), sequence (P05177 whole entry, looked up): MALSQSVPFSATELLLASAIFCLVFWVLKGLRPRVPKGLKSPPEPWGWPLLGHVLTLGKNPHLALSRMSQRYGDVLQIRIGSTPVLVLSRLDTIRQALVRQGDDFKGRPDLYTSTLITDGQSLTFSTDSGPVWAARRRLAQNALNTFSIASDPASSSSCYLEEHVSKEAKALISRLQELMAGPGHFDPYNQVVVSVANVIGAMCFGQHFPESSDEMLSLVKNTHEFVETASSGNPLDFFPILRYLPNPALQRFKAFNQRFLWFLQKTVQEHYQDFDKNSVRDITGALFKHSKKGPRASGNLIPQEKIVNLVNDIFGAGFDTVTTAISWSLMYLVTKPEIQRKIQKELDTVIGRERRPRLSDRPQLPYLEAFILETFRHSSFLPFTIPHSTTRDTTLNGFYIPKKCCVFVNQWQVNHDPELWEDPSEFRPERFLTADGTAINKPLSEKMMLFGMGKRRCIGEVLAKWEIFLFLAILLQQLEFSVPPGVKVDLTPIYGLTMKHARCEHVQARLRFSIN

Assay [13] concerns the target Cytochrome P450 2C19 (Homo sapiens) (UniProt P33261). Nature of the assay: qHTS Assay for Inhibitors and Substrates of Cytochrome P450 2C19 (AID 899; active = well fitted curve in the direction sought with a large enough effect; an effect the other way counts as inactive or inconclusive; also: potency is read from the fitted curve at half-maximal effect; nearly all actives have a fitted effect of over 60% in size). To be noted: recombinant CYP2C19, luciferin-H EGE luminescence; series mostly up to 57.1 µM. The procedure, abridged: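 5nM enzyme + 10uM Luciferin-H EGE (=KM), 50mM KPO4; cpd pin-transferred, 10 min 37C; NADPH regen, 60 min 37C; stopped w/ luciferin detection reagent, 20 min; luminescence. Normalized to 57uM ketoconazole (AC100).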

For assay [14], the target named is Dual specificity protein kinase CLK4 (Homo sapiens) (UniProt Q9HAZ1). The assay is described as follows: qHTS Assay for Inhibitors of CDC-like Kinase 4 (ADP-FP Assay) (AID 1795; active = well fitted curve in the direction sought with a large enough effect; an effect the other way counts as inactive or inconclusive;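 also: recombinant human CLK4 phosphorylating RS repeat peptide at 1 µM ATP; % is scaled to controls: 0 for no effect and ±100 for the full control effect; nearly all actives have a fitted effect of over 60% in size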). The settings on record: Transcreener ADP fluorescence polarization; series mostly up to 50 µM. The essentials: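 Inhibition of ADP formation by 6.25 nM Clk4 is measured using 1 uM ATP and 100 uM RS repeat peptide over one hour. Produced ADP displaces a fluorescent tracer from antibody, lowering polarization.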
Dual specificity protein kinase CLK4 (Homo sapiens), sequence (Q9HAZ1 whole entry, looked up): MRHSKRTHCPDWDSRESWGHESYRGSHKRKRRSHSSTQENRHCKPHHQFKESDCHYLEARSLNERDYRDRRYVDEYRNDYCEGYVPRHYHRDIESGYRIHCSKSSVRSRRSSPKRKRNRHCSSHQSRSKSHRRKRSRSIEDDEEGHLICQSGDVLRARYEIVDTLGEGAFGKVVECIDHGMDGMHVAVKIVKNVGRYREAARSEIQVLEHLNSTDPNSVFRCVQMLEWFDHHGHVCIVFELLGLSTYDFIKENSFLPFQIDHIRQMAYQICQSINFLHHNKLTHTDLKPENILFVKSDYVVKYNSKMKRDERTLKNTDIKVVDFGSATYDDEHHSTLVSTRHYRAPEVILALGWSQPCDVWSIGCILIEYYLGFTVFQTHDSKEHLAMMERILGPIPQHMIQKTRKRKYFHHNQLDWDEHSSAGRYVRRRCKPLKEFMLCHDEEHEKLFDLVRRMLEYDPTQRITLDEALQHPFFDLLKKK

[15] abbreviates: measured here: cell count channel max response.
Setting [16] is: measured here: lipid channel max response.

Ubiquitin carboxyl-terminal hydrolase 1 (Homo sapiens), sequence (O94782 whole entry, looked up): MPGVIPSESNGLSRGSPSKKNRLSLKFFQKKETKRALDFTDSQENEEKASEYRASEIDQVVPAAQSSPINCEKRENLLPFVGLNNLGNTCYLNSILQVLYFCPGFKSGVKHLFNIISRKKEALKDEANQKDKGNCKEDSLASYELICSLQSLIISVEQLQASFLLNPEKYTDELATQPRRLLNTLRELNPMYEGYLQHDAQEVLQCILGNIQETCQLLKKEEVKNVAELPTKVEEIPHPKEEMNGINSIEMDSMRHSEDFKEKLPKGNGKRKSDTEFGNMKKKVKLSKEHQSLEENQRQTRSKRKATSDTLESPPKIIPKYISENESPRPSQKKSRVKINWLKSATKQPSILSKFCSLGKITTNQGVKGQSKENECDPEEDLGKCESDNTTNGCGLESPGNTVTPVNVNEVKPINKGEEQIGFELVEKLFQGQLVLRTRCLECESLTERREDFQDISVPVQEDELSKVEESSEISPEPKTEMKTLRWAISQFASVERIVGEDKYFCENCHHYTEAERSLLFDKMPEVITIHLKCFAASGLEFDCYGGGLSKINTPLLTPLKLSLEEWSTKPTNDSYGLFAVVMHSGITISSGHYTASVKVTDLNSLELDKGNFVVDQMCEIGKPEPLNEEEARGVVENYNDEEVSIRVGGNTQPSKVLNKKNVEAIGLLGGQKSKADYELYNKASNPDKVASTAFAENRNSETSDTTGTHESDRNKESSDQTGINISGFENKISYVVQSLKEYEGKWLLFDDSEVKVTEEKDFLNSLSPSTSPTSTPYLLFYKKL
3',5'-cyclic-AMP phosphodiesterase 4B (Homo sapiens), sequence (Q07343 whole entry, looked up): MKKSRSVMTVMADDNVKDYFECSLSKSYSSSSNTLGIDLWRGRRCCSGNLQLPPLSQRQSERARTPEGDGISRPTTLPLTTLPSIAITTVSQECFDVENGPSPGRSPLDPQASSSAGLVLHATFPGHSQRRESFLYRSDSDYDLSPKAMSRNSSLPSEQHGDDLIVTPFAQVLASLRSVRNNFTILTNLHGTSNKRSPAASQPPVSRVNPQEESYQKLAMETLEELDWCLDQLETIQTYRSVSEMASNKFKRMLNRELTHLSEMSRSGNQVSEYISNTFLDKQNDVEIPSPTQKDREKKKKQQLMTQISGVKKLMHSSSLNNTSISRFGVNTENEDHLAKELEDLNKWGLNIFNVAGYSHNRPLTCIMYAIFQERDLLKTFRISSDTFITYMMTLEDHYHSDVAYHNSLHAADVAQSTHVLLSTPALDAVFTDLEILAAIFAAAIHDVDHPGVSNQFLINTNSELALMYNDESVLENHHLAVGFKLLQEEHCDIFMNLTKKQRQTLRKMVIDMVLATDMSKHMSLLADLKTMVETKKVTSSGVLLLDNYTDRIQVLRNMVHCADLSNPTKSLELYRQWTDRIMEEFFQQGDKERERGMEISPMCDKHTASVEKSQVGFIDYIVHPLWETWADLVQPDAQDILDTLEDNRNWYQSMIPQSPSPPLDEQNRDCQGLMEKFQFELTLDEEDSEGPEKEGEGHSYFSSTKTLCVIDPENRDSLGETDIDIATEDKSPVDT
Cytochrome P450 2C19 (Homo sapiens), sequence (P33261 whole entry, looked up): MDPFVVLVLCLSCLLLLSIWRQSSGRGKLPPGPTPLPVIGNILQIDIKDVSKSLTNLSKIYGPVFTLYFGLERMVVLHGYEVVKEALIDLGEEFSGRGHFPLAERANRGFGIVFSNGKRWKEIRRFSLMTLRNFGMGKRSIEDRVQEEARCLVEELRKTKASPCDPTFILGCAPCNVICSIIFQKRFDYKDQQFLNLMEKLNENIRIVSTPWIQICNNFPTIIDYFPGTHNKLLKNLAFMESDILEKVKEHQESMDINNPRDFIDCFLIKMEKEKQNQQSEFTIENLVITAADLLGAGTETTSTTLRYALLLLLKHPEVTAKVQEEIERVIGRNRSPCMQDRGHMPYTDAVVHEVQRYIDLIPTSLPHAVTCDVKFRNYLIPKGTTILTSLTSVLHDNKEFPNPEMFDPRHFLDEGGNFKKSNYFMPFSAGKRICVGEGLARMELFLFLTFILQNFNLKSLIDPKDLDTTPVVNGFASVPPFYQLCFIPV

As to `Cc1nc2cnc(Nc3ccccc3)nc2n(C[C@H]2CCCO2)c1=O`, the Potency in [1] was > 11.4 µM (inactive); in assay [5], > 9.22 µM (inactive); in assay [6], > 46 µM (inactive). Also, the activity change, negative = inhibition was -11% (inactive) in assay [2], 9.56% (inactive) in assay [3] and -5.71% (inactive) in assay [10]. Further, in assay [4], the activity, negative = inhibition was -15.1% (inactive). Further, the Potency entry in assay [7], in assay [8], in assay [9] and in [11] was “inactive” each time. Also, the max response in assay [10] (setting [15]) is -3%; in [10] (setting [16]), -12.3%.
As for `FC(F)(F)c1ccccc1-c1ccc2ncnc(N3CCOCC3)c2c1`, the Potency in assay [1] was > 11.4 µM (inactive); in [12], 0.251 µM (active); in [5] it was > 46 µM (inactive); in assay [6] it was > 46 µM (inactive); in [13], 0.631 µM (active). Further, in assay [4], the activity, negative = inhibition is 4.75% (inactive). The Potency result in assay [7], in [9], in assay [14] and in assay [11] was “inactive” in each case. Also, in assay [10], the activity change, negative = inhibition was 5.7% (inactive). Further, the max response in [10] (setting [15]) amounted to 20.5%; in assay [10] (setting [16]) it was 23.6%.
For `COc1cccc(Cn2c(=O)cnc3cnc(N4CCN(C)CC4)nc32)c1`, the results for the Potency in [1], in assay [5] and in assay [6] were > 11.4 µM (inactive), > 9.22 µM (inactive) and > 46 µM (inactive), respectively. Besides, the activity change, negative = inhibition was -3.06% (inactive) in assay [2], -19.9% (inactive) in assay [3] and 5.18% (inactive) in assay [10]. Besides, the activity, negative = inhibition in assay [4] was -11.2% (inactive). Moreover, the Potency entry in [7], in assay [8], in [9], in [14] and in assay [11] was “inactive” throughout. Moreover, the max response in assay [10] (setting [15]) stood at 20.4%; in assay [10] (setting [16]), 22.6%.
